Where a name gives a salt, the structure may show the parent alone. ± gives the standard deviation of the averaged measurements.

The assay deals with mESC LDLR-Dup GFP reporter (SpCas9 MH-deletion repair). Briefly: fraction of GFP+ cells relative to DMSO control (fold change); higher = more MH-deletion repair to in-frame LDLR (or more editing). The following applies: 2 µM; 7 days post-transfection.
Consider `Nc1ncnc2c1ncn2[C@@H]1O[C@H](CO)[C@@H](O)[C@H]1O` [Adenosine], for which the “fraction of GFP+ cells” value was 1.04 ± 0.13. As to `O=C(O)c1cc(I)ccc1NC(=O)[C@H](Cc1ccccc1)NCc1ccccc1`, the “fraction of GFP+ cells” value came to 1.89 ± 0.36.

Regarding `CC(N)C12CC3CC(CC(C3)C1)C2` (stereo not given) [Rimantadine Hydrochloride], the “fraction of GFP+ cells” value was 0.701 ± 0.034. Next, `O=S(=O)(c1cccc2cnccc12)N1CCCNCC1` [Fasudil (HA-1077) HCl]: 2.2 ± 0.25. With `O=C(Nc1cccc(Cl)c1)Nc1ncc(CCNc2ncnc3ccsc23)s1` [SNS-314 Mesylate] the figure was 0. Take `CSc1nc2cc(Cl)c(Oc3cccc(Cl)c3Cl)cc2[nH]1` [Triclabendazole]: the “fraction of GFP+ cells” value stood at 1.67 ± 0.26. With `CC(C(=O)Nc1cccc(/N=C/c2c(O)ccc3ccccc23)c1)c1ccccc1` (stereo not given) [Salermide] the figure was 0.987 ± 0.56. Next, `O=CN1CC/C(=C/c2ccc3c(c2)OCO3)C1=O`: 0.833 ± 0.28; `O=C(c1ccc(Cl)cc1Cl)n1nnc2ccccc21`: 0.756 ± 0.056; `O=[N+]([O-])c1ccc(Nc2ccccc2-c2ccccc2)c2nonc12`: 0.854 ± 0.23. With `COc1cc(Br)c(Nc2nc(-c3c(C)nc4ncccn34)cs2)c(Br)c1` the figure was 0.111 ± 0.028. As for `Cc1nc(=O)c2cc(CN(C)c3ccc(C(=O)N[C@@H](CCC(=O)O)C(=O)O)s3)ccc2[nH]1` [Raltitrexed], the “fraction of GFP+ cells” value was 2.3 ± 1. Next, `CC(=O)c1cc([N+](=O)[O-])c(Sc2cccc(Cl)c2Cl)s1`: 0.919 ± 0.038; `CC(C)(Oc1ccc(C(=O)c2ccc(Cl)cc2)cc1)C(=O)O` [Fenofibric acid]: 2.08 ± 0.55. For the molecule `CC(C)OC(=O)C(C)(C)Oc1ccc(C(=O)c2ccc(Cl)cc2)cc1` [Fenofibrate], the “fraction of GFP+ cells” value was found to be 1.96 ± 0.19.
